# Laboratory results: PubChem BioAssay (NCI)
# The panel holds about 83,000 compounds, 20% with a hit somewhere; the sample as a whole holds those more often.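 Values shown are percent growth following 48 h exposure of cells in 96-well plates to a single concentration of compound; below 10 was considered active.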 Values without a mark were called inactive. Calls of active or inactive are those of the source.
# Experiments:
# Test in all cases: NCI-60 one-dose screen, 48 h (100 = growth as untreated, 0 = no growth, -100 = all killed)
# Conditions in all cases: 10 µM unless noted
# NCI-H23 lung = test system: NCI-H23 lung
# NCI-H226 lung = test system: NCI-H226 lung
# NCI-H322M lung = test system: NCI-H322M lung
# HOP-62 NSCLC = test system: HOP-62 NSCLC
# NCI-H460 lung = test system: NCI-H460 lung
# HOP-92 NSCLC = test system: HOP-92 NSCLC
# NCI-H522 lung = test system: NCI-H522 lung
# A549/ATCC NSCLC = test system: A549/ATCC NSCLC
# 786-0 renal = test system: 786-0 renal
# COLO 205 colon = test system: COLO 205 colon
# DU-145 prostate = test system: DU-145 prostate
# K-562 leukemia = test system: K-562 leukemia
# MALME-3M melanoma = test system: MALME-3M melanoma
# MDA-MB-231 breast = test system: MDA-MB-231 breast
# RXF 393 renal = test system: RXF 393 renal
# SF-268 CNS = test system: SF-268 CNS
# SF-539 CNS = test system: SF-539 CNS
# UACC-257 melanoma = test system: UACC-257 melanoma
# M14 melanoma = test system: M14 melanoma
SMILES,growth (NCI-H23 lung),growth (NCI-H226 lung),growth (NCI-H322M lung),growth (HOP-62 NSCLC),growth (NCI-H460 lung),growth (HOP-92 NSCLC),growth (NCI-H522 lung),growth (A549/ATCC NSCLC),growth (786-0 renal),growth (COLO 205 colon),growth (DU-145 prostate),growth (K-562 leukemia),growth (MALME-3M melanoma),growth (MDA-MB-231 breast),growth (RXF 393 renal),growth (SF-268 CNS),growth (SF-539 CNS),growth (UACC-257 melanoma),growth (M14 melanoma)
Brc1cccc(-n2ncc3c(Nc4ccc(-c5nnc(-c6ccccc6)o5)cc4)ncnc32)c1,94.5%,90.2%,104%,89.6%,109%,104%,98.3%,109%,104%,107%,111%,110%,110%,93.5%,92.9%,98.6%,95.9%,108%,108%
c1ccc(C(CC2=NCCCN2)c2ccccc2)cc1,99.6%,98%,99.7%,94.1%,102%,82.6%,90.9%,91.7%,107%,102%,102%,107%,93.2%,88.6%,113%,100%,88%,97.7%,–
O=S(=O)(NCC[C@@H]1C[C@H]1c1ccc2ccccc2c1)c1ccc(C(F)(F)F)cc1,84.9%,86.1%,100%,105%,96.1%,91.4%,83.8%,85.3%,96.3%,105%,96.6%,89.2%,88.5%,94.6%,109%,89.3%,99.9%,100%,–
C/C(=N\NC(=S)N1CCCCC1)c1ccccn1,30.8%,7.07% (active),4.53% (active),21%,-23.9% (active),-1.04% (active),11.5%,9.13% (active),15.5%,-14% (active),28.3%,2.29% (active),5.96% (active),24.7%,-17.6% (active),8.38% (active),5.37% (active),-2.18% (active),–
Cc1ccc(/C=C/C(=N/N=C(N)N)c2ccccc2)cc1,31.3%,59.5%,41.1%,25.8%,8.15% (active),13.9%,9.07% (active),18.7%,32.8%,-16.4% (active),2.48% (active),11.7%,40%,35.5%,-22.9% (active),36.7%,3.64% (active),54.5%,-24.4% (active)
C/C(=N\OC(=O)Nc1cccc(Cl)c1)c1ccccc1,106%,92.1%,97.6%,95.8%,105%,132%,91.9%,89.2%,99.4%,117%,102%,90.1%,98.2%,103%,87.5%,113%,104%,104%,108%
CN1CCN(Cc2ccc(NC(=O)c3cncc(C#Cc4ncc5ccccn45)c3)cc2C(F)(F)F)CC1,9.22% (active),-8.28% (active),33.3%,16.4%,5.79% (active),-1.18% (active),18.4%,7.74% (active),3.06% (active),-26.5% (active),-4.29% (active),3.35% (active),-21.4% (active),15.4%,-10.1% (active),15.4%,-79.6% (active),7.63% (active),5.5% (active)
C#CC[C@@H]1C[C@]2(C)[C@H]3CC[C@@H]4[C@H]5C(C(=C)C)CC[C@]5(C(=O)NCCCCN)CC[C@@]4(C)[C@]3(C)CC[C@H]2C(C)(C)[C@H]1OC(C)=O (stereo partly drawn),11.7%,96.1%,60.4%,105%,-56.5% (active),42.2%,-64.4% (active),-54.1% (active),-87.5% (active),-71.6% (active),-77.8% (active),-9.82% (active),46.6%,-81.2% (active),-89.2% (active),91.6%,-82.9% (active),85.9%,-58.5% (active)
C=CCn1c(SCC(=O)Nc2ccc(C(=O)/C=C/c3ccccc3)cc2)nnc1-c1ccc(OC)c(OC)c1,80.7%,85.9%,85.9%,99.1%,88.2%,82.7%,68.3%,61%,75.6%,91.2%,89.6%,47.5%,105%,77.1%,85.7%,86%,92.1%,79.9%,73.6%
